TWEAK Fn14 block – blocks TWEAK-Fn14 interaction in a reporter cell assay; TWEAK-stimulated Fn14 reporter cells, luciferase luminescence, 8 h; inhibition, % at 10 µM; hit rate 2% among 360,000; in the data active = inhibition above about 50%
Platelet DG rel – modulates dense granule release in human platelets | hit rate 0.22% among 300,000 | AID 1663 | human platelet-rich plasma, SFLLRN dense granule ATP release, luminescence | inhibition, %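 (compounds screened at 7.5 µM in platelet-rich plasma)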;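 active = mean replicate score, as percent of positive control, at or above 50; inconclusive = mean below 50 but at least one replicate at or above 50; inactive = mean and every replicate below 50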
TROY signal inh – inhibitors of TROY-dependent NF-kB signaling. Q293 LMP1-TROYcd NF-kB luciferase reporter, 4 h. AID 1347056. inhibition, % at 10 µM. hit rate 0.98% among 360,000;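 active = compounds whose plate-normalised and pattern-corrected inhibition of the luciferase reporter signal at the single screening dose is 50% or more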
PPC-1+TRAIL kill – compounds killing PPC-1 cancer cells with TRAIL present (potentiator screen, no TRAIL-free arm); PPC-1 cells + TRAIL, ATPLite viability luminescence; cell killing (% activity), % at 4 µM or 5 µM; hit rate 0.41% among 220,000;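 active = cell killing above 50% in the first pass at 4 µM, then a duplicate retest at 5 µM averaging 50% or more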
C8 TRAIL sens – sensitizes caspase-8 expressing cells to TRAIL. inhibition (viability loss, TRAIL sensitization), % at 10 µM. NB7+C8 cells + TRAIL, ATPlite viability luminescence. hit rate 1% among 360,000;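 active = compounds causing at least 50% loss of cell viability in the single-dose screen, relative to plate controls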
HSP90 inh – HSP90 refolding inhibition in rabbit reticulocyte lysate; hit rate 0.91% among 290,000; inhibition, % at 5.6 µM; luciferase refolding luminescence, 3 h;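 active = inhibition above the screen-wide mean plus 3 SD, computed separately per campaign, cut at about 16% in these data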;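 also: inhibitors lower the luminescence because luciferase stays unfolded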
PPC-1 tox – kills PPC-1 cells; hit rate 50% among 1,200; shares compounds with PPC-1+TRAIL kill; cytotoxicity, % at 5 µM; PPC-1 viability, ATPlite luminescence, overnight;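 active = reconfirmed compounds whose average cytotoxicity reaches 50% or more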
Numbers stand for hits; i = inactive; ? = inconclusive; nt = no result given. The list is not random: actives were taken first. Their share in the collection is about 3.5%.

SMILES	TWEAK Fn14 block	Platelet DG rel	TROY signal inh	PPC-1+TRAIL kill	C8 TRAIL sens	HSP90 inh	PPC-1 tox
O=C(Nc1nc2ccc([N+](=O)[O-])cc2s1)c1ccco1	nt	i	nt	i	nt	i	i
Cc1cc(C)nc(SCC(=O)Nc2ccnc3ccccc23)n1	i	i	i	i	i	i	nt
C#CC(=O)N(c1ccc(OC)c(OC)c1)C(C(=O)NC1CCCC1)c1cccs1 (stereo not drawn)	60.7	i	i	98.5	90.3	i	98.2
CCCc1ccc(C(=O)NC(=O)c2ccccc2O)cc1	56.5	i	i	60.9	74.2	i	60.6
COc1ccc(OCC(=O)N/N=C/C=C/c2ccccc2)cc1	i	i	i	i	54.5	i	i
COc1cc(/C=C2\CCc3c2nc2ccccc2c3C(=O)O)cc(OC)c1OC	i	i	i	52	57	i	54
CCC(C)(C)c1ccc(OCCCC[n+]2cccc(C)c2)c(C(C)(C)CC)c1	76.9	i	i	i	i	i	i
Cc1ccc(C(=O)NCCc2ccncc2)cc1	i	i	i	i	i	i	nt
O=C1/C(=C/c2ccccc2)CCC1C1CCCC1 (stereo not drawn)	i	i	i	i	i	i	nt
Cc1noc(C)c1COc1ccccc1C(=O)NCCc1ccc(S(N)(=O)=O)cc1	i	i	i	nt	i	i	nt
CC1CCc2c(sc(/N=C/c3ccco3)c2C(N)=O)C1 (stereo not drawn)	i	i	i	i	63	i	i
Oc1c(N=Nc2ccccn2)ccc2ccccc12	80.3	i	i	82.2	74.5	i	80.1
COc1cccc(N(CC(=O)NC(C)(C)C)C(=O)C2CSC(=O)C2)c1 (stereo not drawn)	i	i	i	i	i	i	nt
Cc1ccc(C(=O)Nc2cc(C)c(OCC(=O)N3CCOCC3)c(C)c2)cc1	i	i	i	79	83	i	79
O=C(O/N=C1\CCS(=O)(=O)c2sccc21)C1CC1	i	i	i	i	i	i	nt
CC(/C=N/NC(=O)c1ccco1)=C\c1ccccc1	i	i	i	63	69	i	63
CCCOc1ccc(-c2nnc(-c3ccco3)o2)cc1	72	i	i	i	55	i	i
CCCCCCn1c2c(c(=N)c3c1CCC3)CCC2	i	i	59.0	i	i	i	i
COc1ccccc1C(=O)Nc1ccc2c(c1)nc1n2CCSC1	i	nt	i	i	i	i	i
CCC1CCCCN1CCCNC(=O)C1CCN(c2nnc(-n3cccc3)s2)CC1 (stereo not drawn)	i	i	i	nt	i	i	nt
Cc1ccc2c(c1)[nH]c1c(=O)n(Cc3ccco3)cnc12	i	i	i	i	i	i	nt
O=c1[nH]cnc2scc(-c3ccc(-c4ccccc4)cc3)c12	i	i	i	58.1	i	i	60.3
COc1cccc2oc3cc(C#Cc4ccccn4)ccc3c(=O)c12	nt	i	nt	nt	nt	i	nt
O=C(/C=C/c1ccccc1)c1c[nH]c2ccccc12	i	i	i	61.0	57.6	i	66.1
Nc1nc(CSCc2ccccc2)nc(N2CCOCC2)n1	61	i	nt	i	i	i	i
SMILES	TWEAK Fn14 block	Platelet DG rel	TROY signal inh	PPC-1+TRAIL kill	C8 TRAIL sens	HSP90 inh	PPC-1 tox
Cc1ccc(NCc2ccccc2F)cc1	i	i	i	i	i	i	nt
COCCN1C(=O)c2ccc(C(=O)NCc3cccnc3)cc2C1=O	i	i	i	i	i	i	i
Cc1cc(C)c(C#N)c(SCC(=O)Nc2ccccc2C(N)=O)n1	i	i	60	73	i	i	74
Nc1c(N(CCC2=CCCCC2)C(=O)Cc2ccc(F)cc2)c(=O)[nH]c(=O)n1Cc1ccccc1	i	nt	i	nt	i	nt	nt
COc1ccccc1CNC(=O)C1CCCN1S(=O)(=O)c1ccc2c(c1)C(C)(C)C(=O)N2C (stereo not drawn)	i	nt	i	nt	i	nt	nt
CCCCCCCCCn1c2c(c(=N)c3c1CCC3)CCC2	i	i	51.5	i	76.9	i	i
Cc1cccc(/C=N/Nc2nncc3ccccc23)c1	i	i	i	77	79	i	77
CCNC(=O)c1cc2c(c(-c3cccc(-c4cccnc4)c3)n1)[C@H](CCO)N(S(C)(=O)=O)C2	i	nt	i	nt	i	nt	nt
Cc1onc(-c2ccccc2Cl)c1C(=O)N1CCCC1	i	i	i	nt	i	i	nt
CC(=O)Nc1ccc(SCC(=O)c2cc(C)n(Cc3cccs3)c2C)cc1	93.3	i	i	i	i	i	i
CCc1ccc(-c2ccc(SCC(=O)Nc3nnc(C)s3)nn2)cc1	i	i	i	73.6	75.5	i	70.9
N#Cc1c(SCC(=O)N2CCCCC2)nsc1SCC(=O)N1CCCCC1	i	i	i	i	i	i	i
COc1nc(OC)nc(N2CCC(C(=O)NCc3cccs3)CC2)n1	i	i	i	i	i	i	i
O=c1c(Cl)c(N2CCOCC2)cnn1-c1nc2ccccc2[nH]1	i	i	i	i	i	i	i
CCc1nnc(NC(=O)CSc2nc3c(cc2C#N)CCC3)s1	i	i	i	65	64	i	69
c1ccc(CCNc2ccnc3cc4ccccc4cc23)cc1	i	i	i	i	i	i	i
CC(=O)Nc1ccc(S(=O)(=O)NCCC(=O)NCCCc2ccccc2)cc1	i	nt	i	nt	i	nt	nt
COc1cc(C(=O)NCCc2ccc(S(=O)(=O)N3CCCC3)cc2)cc(OC)c1OC	i	i	i	i	i	i	i
CC1(C)CC(=O)C=C(NNC(=O)c2ccccc2O)C1	i	i	i	79	71	i	75
COC(=O)[C@H](C(C)C)N(Cc1ccccc1)S(=O)(=O)CCN1CCN(c2ccccc2)CC1	i	nt	i	nt	i	nt	nt
O=C(c1ccco1)N1CCN(C2CN(CCc3ccccc3)S(=O)(=O)C2)CC1 (stereo not drawn)	i	nt	i	nt	i	nt	nt
COc1ccc(CCNC(=O)C2CCCN(S(=O)(=O)c3cccc4nonc34)C2)cc1OC (stereo not drawn)	i	i	i	i	i	i	i
O=C(Nc1cccnc1Cl)c1ccc2c(Cl)c3c(nc2c1)CCC3	54	i	i	63	76	i	65
Cc1csc(NC(=O)c2cccc(Cn3nc(C)c(Br)c3C)c2)n1	i	i	i	i	i	i	i
CCN1C(=O)CC(Sc2ccccc2N)C1=O (stereo not drawn)	i	i	i	i	i	i	i
CN1CCN(NC(=O)NC2CCCCC2)CC1	i	i	i	nt	i	i	nt
Oc1ccccc1N=Nc1ccccc1O	i	i	i	i	i	i	i
N#Cc1ccc(C(=O)N2CCN(c3ncccn3)CC2)cc1	i	i	i	nt	i	i	nt
CCOC(=O)C1CCN(S(=O)(=O)c2ccc(NC(=O)OC)cc2)CC1	i	nt	i	i	i	i	i
COC(=O)[C@]12CCCCC=C1N(CCC1=CCCCC1)C(=O)[C@H](CC(=O)NCc1ccccc1)C2	i	nt	i	nt	i	nt	nt

High-throughput results from PubChem.
